# Hits are enriched below; roughly 18% of the tested compounds scored in any of these assays.
# IL1B secr inh – inhibitors of inflammasome signaling (IL-1 beta secretion). THP-1 LPS/ATP IL-1B secretion, AlphaLISA, 16 h; hits give low values. activity change, % at 57.5 µM. 360,000 tested, 4.7% active. AID 743279; in the data active = activity change below about -50%; inconclusive = mostly about -30% to -49%; also: % is scaled to controls: 0 for no effect and ±100 for the full control effect
#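 THP-1 cells pretreated 1 hr with compounds (up to 57.5 uM final), then stimulated with LPS (250 ng/mL final) plus ATP (1.25 mM final); secreted IL-1B measured by AlphaLISA after 16 hr, decreased signal indicating inhibition.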
# TDP1 block – TDP1 (human) enzyme inhibition; Potency, µM (series often up to 130 µM), inactives show at the highest dose activity change, negative = inhibition, hits mostly inhibitors; recombinant TDP1, AlphaScreen DNA substrate cleavage; 350,000 tested, 0.28% active; Q9NUW8; also: potency is read from the fitted curve at half-maximal effect; % is scaled to controls: 0 for no effect and ±100 for the full control effect; nearly all actives have a fitted effect of over 40% in size
# Target sequence (Q9NUW8 whole entry, looked up): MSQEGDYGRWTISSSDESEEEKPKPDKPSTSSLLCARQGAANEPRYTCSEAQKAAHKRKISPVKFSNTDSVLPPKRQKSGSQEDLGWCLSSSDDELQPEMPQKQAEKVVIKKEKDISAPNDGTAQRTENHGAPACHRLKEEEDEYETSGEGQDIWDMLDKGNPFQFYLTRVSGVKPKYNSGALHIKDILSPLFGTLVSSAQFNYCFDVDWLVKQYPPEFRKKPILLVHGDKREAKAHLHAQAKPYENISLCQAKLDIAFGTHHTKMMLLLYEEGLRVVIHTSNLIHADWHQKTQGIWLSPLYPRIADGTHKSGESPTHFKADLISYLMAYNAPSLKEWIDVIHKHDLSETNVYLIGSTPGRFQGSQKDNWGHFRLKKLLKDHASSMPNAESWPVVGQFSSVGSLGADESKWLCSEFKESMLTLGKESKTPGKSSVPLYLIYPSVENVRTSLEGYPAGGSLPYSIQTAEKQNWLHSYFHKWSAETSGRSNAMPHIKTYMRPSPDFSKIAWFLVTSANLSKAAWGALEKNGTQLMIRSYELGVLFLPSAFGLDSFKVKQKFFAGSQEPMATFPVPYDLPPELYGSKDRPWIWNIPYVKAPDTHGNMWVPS
#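 Recombinant E. coli-expressed Tdp1 (1 nM) preincubated with compound 15 min at RT, then 5'-biotin/3'-phosphotyrosine-FITC DNA substrate (15 nM) added for 5 min. AlphaScreen beads (10 ug/ml) added, 10 min RT; tyrosine-FITC cleavage read as signal loss.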
# TGFb SMAD3 inh – inhibitors of TGF-b signaling | HepG2 CAGA-GFP TGF-b/SMAD3 reporter, GFP fluorescence, 18 h; TGF-beta stimulated, 500 pg/mL final | Potency, µM (top dose mostly 46.1 µM), for the others: top-dose activity, negative = inhibition, hits mostly inhibitors | 410,000 tested, 1.2% active | AID 588855; also: potency is read from the fitted curve at half-maximal effect; % is scaled to controls: 0 for no effect and ±100 for the full control effect; nearly all actives have a fitted effect of over 65% in size
#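 Read-out: total well GFP (ex488/em500-530) summed from mean per-cell fluorescence. Cells: HEPG2 CAGA-GFP, 1% FBS DMEM, 18 h at 37 degrees C with 500 pg/mL final TGF-beta. Unstimulated wells served as the full-inhibition control; stimulated DMSO wells = 0%.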
# HepG2 tox – counter-screen for TGF-b inhibitors: cytotoxicity in HepG2 cells. HepG2 CAGA-GFP viability, ATP luminescence, 18 h. Potency, µM (highest dose often 46.1 µM), for the others: at the highest dose activity change, negative = cytotoxicity, hits mostly cytotoxic. 410,000 tested, 0.76% active; also: potency is read from the fitted curve at half-maximal effect
#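 HepG2 CAGA-GFP cells (1000/well, DMEM with 1% FBS) received compound, then TGF-beta at 500 pg/mL final, and were incubated 18 hours at 37 degrees C. Viability was read by CellTiter-Glo luminescence. Media-only wells were set as complete cell-killing and DMSO as no toxicity.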
# TDP1 cell CPT – DT40-hTDP1 cell growth loss with CPT; AID 686979; chicken DT40 Tdp1-/-;hTDP1 cells + 20 nM CPT, ATP luminescence, 48 h; 420,000 tested, 12% active; Potency, µM (series often up to 46.2 µM), inactives show at the highest dose activity change, negative = growth inhibition, usual class: inhibitors; also: potency is read from the fitted curve at half-maximal effect; % is scaled to controls: 0 for no effect and ±100 for the full control effect; nearly all actives have a fitted effect of over 55% in size
#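 Cell growth measured by CellTiter-Glo luminescence after a minimum 48 h, 37 C compound exposure with 20 nM CPT in Tdp1-knockout DT40 cells stably expressing hTDP1, seeded 400/well; qHTS titration format.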
# DT40 TDP1 no CPT – qHTS for Inhibitors of human tyrosyl-DNA phosphodiesterase 1 (TDP1): qHTS in cells in absence of CPT. DT40 Tdp1-/- hTDP1 cells, no CPT, ATP luminescence, 48 h. Potency, µM (series often up to 46.2 µM), for the others: at the highest dose activity change, negative = growth inhibition, usual class: inhibitors. 420,000 tested, 15% active; also: potency is read from the fitted curve at half-maximal effect; % is scaled to controls: 0 for no effect and ±100 for the full control effect; nearly all actives have a fitted effect of over 55% in size
#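 No-CPT arm: Tdp1-/-;hTDP1 DT40 cells (400/well) plus compounds, incubated ≥48 hr at 37 °C. Readout CellTiter-Glo luminescence.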
# Numbers without * were called inactive; ? = inconclusive; . = no result shown; ! = not confirmed by another sample; [ ] = remark or other dose. Unless noted, calls follow the shape of the dose curve; as a rule, active = well fitted curve in the direction sought with a large enough effect; inconclusive = small, poorly fitted or top-dose-only effect, or another doubt; inactive = no such curve, though single readings can be large; an effect the other way counts as inactive or inconclusive.
SMILES,IL1B secr inh,TDP1 block,TGFb SMAD3 inh,HepG2 tox,TDP1 cell CPT,DT40 TDP1 no CPT
Cc1nnnn1/C(=C\c1ccccc1)C(=O)OCC(=O)NC(C)(C)C,-5,3%,?,-56%,16µM*,10µM*
Cc1ccc(-c2ccc(/C=N/N3C(=O)C4C5C=CC(CC5)C4C3=O)o2)c([N+](=O)[O-])c1 (stereo unspecified),-24,9%,?,-39%,18µM*,?
CC(C)Nc1ccc(C(CC(N)=O)NC(=O)Cc2ccc(Cl)cc2)cc1[N+](=O)[O-] (stereo unspecified),-1,2%,-12%,5%,?,?
O=[N+]([O-])c1ccccc1Nc1c2ccccc2nc2ccccc12,7,1%,-15%,-23%,21µM*,?
CCN(CC(=O)NCc1ccc(F)cc1)CC(O)COCc1cccc(OC)c1 (stereo unspecified),17,7%,13µM*,-41%,?,?
COc1ccc(C2Nc3ccccc3C(=O)N2CC(C)(C)C)cc1COc1ccc(NC(C)=O)cc1 (stereo unspecified),.,4%,.,.,.,.
C=C1CCN([C@@H](CC(C)C)C(=O)NCc2ccc(OC)cc2)S(=O)(=O)c2ccccc21,6,.,?,-14%,?,23µM*
Cc1cccc(N2CCN(S(=O)(=O)c3ccc(-c4cnc(C5CC5)o4)cc3)CC2)c1C,.,-9%,?,-29%,18µM*,13µM*
Cc1cccc(-c2ncc(CN3CCN(C4CCCC4)C(CCO)C3)cn2)c1 (stereo unspecified),4,8%,10%,13%,8%,2%
O=C(Cn1cc(SCc2cccc(F)c2)c2ccccc21)N1CCCC1,.,-3%,?,-31%,?,21µM*
CCCCNC(=O)CCC(=O)N1CCN(C(c2ccccc2)c2ccccc2)CC1,36,2%,-2%,-4%,-17%,-4%
COc1ccc(C(=O)Nc2ccccc2N2CCOCC2)cc1Br,-20,4%,11%,-5%,?,?
CC(=O)Nc1ccc(NC(=O)C2CCCCN2S(=O)(=O)c2ccc(C(C)(C)C)cc2)cc1 (stereo unspecified),13,-5%,5%,-2%,23µM*,?
COc1ccc(-n2c(=O)c3ccccc3c3ccccc3c2=O)cc1,8,3%,2%,-1%,4%,0%
Clc1cccc(-c2nn3c(-c4ccncc4)nnc3s2)c1,.,4%,.,.,.,.
COc1cccc(NC(=O)C(C)Sc2nnc(C3CC3)n2C2CC2)c1 (stereo unspecified),6,0%,4%,-1%,-21%,0%
O=C(/C=C/c1ccco1)NC(=S)Nc1nc(-c2ccc(Cl)cc2)cs1,-8,5%,0%,4%,5.2µM*,4.6µM*
Cc1noc(C)c1S(=O)(=O)NC(=O)C1(C)CCN1C(=O)c1ccc(C2CCCCC2)cc1 (stereo unspecified),41,.,34%,-7%,6%,-7%
O=C(NCCCCc1ccccc1)c1ccccc1,-22,-3%,15%,-65%,?,?
COc1cc(O)oc1C=Nc1ccc(C(=O)O)cc1,-4,-4%,-3%,14µM*,-15%,?
Cn1cc(C2=C(c3ccc(Cl)cc3Cl)C(=O)NC2=O)c2ccccc21,-1,1%,5%,9%,?,11µM*!
CCOC(=O)c1cc2occc2n1CC(=O)Nc1ccc(OC)cc1OC,7,3%,-16%,-11%,23µM*,?
C/C(CC(=O)Nc1ccc2c(c1)OCCO2)=N\NC(=O)COc1ccc(C)cc1Br,3,4%,4%,-13%,-1%,-2%
CCOc1ccc2c(c1)-c1c(ssc1=S)C(C)(C)N2C(=O)c1ccco1,-12,13%,0%,12%,5.2µM*,2.9µM*
Cc1ccccc1-c1nc(CNC(=O)NC2CCCCC2)c(C)o1,.,-1%,27%,-12%,-20%,-26%
SMILES,IL1B secr inh,TDP1 block,TGFb SMAD3 inh,HepG2 tox,TDP1 cell CPT,DT40 TDP1 no CPT
CCOC(=O)c1ccc(-c2ccc(/C=C(\C#N)c3nc4ccc(C)cc4[nH]3)o2)cc1,.,-1%[12.3 µM],.,3.2µM*,23µM*,2.6µM*
CNc1nnc(-c2cc3cc(Cl)ccc3oc2=O)s1,-7,2%,?,2%,-21%,1%
CN(Cc1ccccc1)C(=O)CSc1nc2ccccc2n1Cc1ccccc1F,.,4%,-21%,-26%,?,6.5µM*
CC(CCc1ccccc1)NC(=O)COC(=O)c1ccc(S(C)(=O)=O)c([N+](=O)[O-])c1 (stereo unspecified),-108*,4%,?,-96%,2.3µM*,2.3µM*
CCC(C)(C)c1ccc(OCCCC[n+]2cccc(C)c2)c(C(C)(C)CC)c1,-180*,7%,10µM*,-196%,0.58µM*,0.92µM*
CSc1nc(C)cc(C)c1C#N,0,-2%,0%,2%,20%,-17%
CC1(C(=O)Nc2cnc3ccccc3c2)CCN1CCc1ccccc1 (stereo unspecified),-27,.,?,-25%,?,18µM*
CC1(C(=O)NCc2ccccc2Br)CCN1Cc1c(F)cccc1F (stereo unspecified),-21,.,-20%,-4%,?,?
O=C(N[C@@H](Cc1ccccc1)C(=O)O)c1ccccc1,.,4%,.,.,.,.
NCCC[C@@H](CC(=O)N[C@@H]1CCNC[C@H]1C(=O)N[C@H](CC(=O)N[C@@H](CCC(=O)O)CC(=O)O)Cc1c[nH]c2ccccc12)NC(=O)C[C@H](Cc1c[nH]c2ccccc12)NC(=O)[C@@H]1CNCC[C@H]1N,.,3%,.,.,.,.
COc1ccc(S(=O)(=O)Nc2ccc(C)cc2)cc1OC,18,2%,-3%,-14%,-7%,-13%
O=S(=O)(c1ccc(Cl)cc1)N1CCC(O)(c2cccnc2)CC1,0,6%,-11%,-6%,-13%,-11%
Cc1ccc(-c2csc3nc4cc(C(N)=O)ccc4c(=O)n23)cc1,-18,.,10%,-12%,-20%,-23%
COc1ccc(-c2cc(C(F)(F)F)nc(SCC(=O)Nc3ccc(C(C)=O)cc3)n2)cc1,.,3%,?,-25%,21µM*,?
COc1ccc(C=NNC(=S)Nc2ccc(F)cc2)cc1OC,16,.,0%,-4%,3.3µM*,2.1µM*
O=C(COC(=O)c1ccc[n+]([O-])c1)Nc1cc([N+](=O)[O-])ccc1Cl,-3,-6%,-10%,4%,11%,0%
O=C(Nc1ccc(F)cc1)c1ccc(-n2cnc3cccnc32)cc1,.,6%,15%,5%,.,.
COc1cc2ncnc(NCc3ccc(F)cc3)c2cc1OC,0,.,13%,-8%,-23%,?
CC(C)OCCCN1C(=O)c2[nH]nc(-c3ccccc3O)c2C1c1ccccc1F (stereo unspecified),.,7%,10µM*,-47%,13µM*,13µM*
